GASC-1 inh: inhibitors of GASC-1 histone demethylase, primary screen, biochemical, fluorescence, DELFIA europium; Lysine-specific demethylase 4C (Homo sapiens), Q9H3R0; GST-JMJD2C(1-420) H3K9me3 demethylation; inhibition, % at 2.35 µM; hit rate 0.069% among 330,000;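 active means more than half of a compound's replicate wells show inhibition beyond 50%, single wells judged on their own value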;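 further: signal counts dimethyl H3K9 product captured on neutravidin plate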
Rev-erbA mod: modulators of Rev-erb alpha DNA binding, primary screen, biochemical, FITC-DNA, fluorescence polarization, uHTS; Nuclear receptor subfamily 1 group D member 1 (Homo sapiens), P20393; Rev-erbα–FITC-DNA binding, 90 min; activity, % at 10 µM; hit rate 0.79% among 370,000;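 active means activity above about 14%, limit read from the data; passing the limit was not always enough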
Target sequence (P20393 whole entry, looked up): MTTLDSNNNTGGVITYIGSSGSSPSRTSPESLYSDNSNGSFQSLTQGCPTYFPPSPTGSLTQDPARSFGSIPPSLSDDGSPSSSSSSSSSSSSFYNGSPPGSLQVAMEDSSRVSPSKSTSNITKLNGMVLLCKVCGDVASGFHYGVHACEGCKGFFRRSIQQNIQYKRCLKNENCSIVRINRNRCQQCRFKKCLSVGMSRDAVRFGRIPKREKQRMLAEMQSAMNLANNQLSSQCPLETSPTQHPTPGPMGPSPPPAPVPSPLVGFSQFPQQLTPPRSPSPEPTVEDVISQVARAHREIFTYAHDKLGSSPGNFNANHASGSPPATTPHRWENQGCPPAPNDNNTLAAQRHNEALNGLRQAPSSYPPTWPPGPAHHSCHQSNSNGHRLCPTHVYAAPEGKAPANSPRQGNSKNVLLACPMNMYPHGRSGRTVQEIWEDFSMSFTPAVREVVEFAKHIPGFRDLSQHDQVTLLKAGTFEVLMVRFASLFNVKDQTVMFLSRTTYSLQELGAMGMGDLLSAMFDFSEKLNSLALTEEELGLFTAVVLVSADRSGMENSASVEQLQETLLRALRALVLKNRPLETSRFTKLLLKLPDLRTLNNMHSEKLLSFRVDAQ
proKLK7 act: proKLK7 zymogen activators, primary screen, biochemical, fluorescence intensity | Kallikrein-7 (Homo sapiens), P49862 | purified proKLK7, EDANS-DABCYL substrate fluorescence; 100% is mature enzyme control, 0% vehicle | activation, % at 7 µM | hit rate 0.9% among 370,000 | AID 652039, 2013;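 active means activation above the mean of all tested compounds plus 3 SD, computed per campaign excluding outliers beyond control limits, cut at about 13% in these data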
PP5 primary: PP5 phosphatase inhibitors, primary screen, biochemical, fluorescence | Serine/threonine-protein phosphatase 5 (Homo sapiens), P53041 | hit rate 0.18% among 320,000 | AID 1987, 2009 | inhibition, % at 6.7 µM | purified PP5c, OMFP substrate fluorescence;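 active means inhibition above the campaign's mean inhibition across all tested compounds plus 3 SD, cut at about 9.5% in these data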
PP1 inh: PP1-alpha phosphatase inhibitors, primary screen, counter-screen for PP5 inhibitor project, biochemical, fluorescence, OMFP substrate, single point; inhibition, % at 6.7 µM; purified PP1alpha; AID 2235, 2010; hit rate 0.9% among 320,000; Serine/threonine-protein phosphatase PP1-alpha catalytic subunit (Homo sapiens), P62136;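 active means inhibition above the mean inhibition of all tested compounds plus 3 SD, computed separately for each screening campaign, cut at about 15% in these data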
PG9 binder: binders of HIV-1 gp120 antibody PG9, primary screen, biochemical, TR-FRET; TR-FRET gp120-PG9 antibody binding; HIV-1 gp120 / PG9 antibody interaction; inhibition, % at 6.7 µM; hit rate 0.43% among 360,000; AID 624416, 2012; in the data active means inhibition above about 8.5%
NR1D1 mod conf: modulators of Rev-erb alpha DNA binding, confirmation, biochemical, FITC-DNA, fluorescence polarization, single point; activation, % at 25 µM; shares compounds with Rev-erbA mod; 90 min; hit rate 61% among 3,000;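 active means activation at or above a set limit, or at least 3 SD above the negative control mean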
RORg DNA counter: modulation of RORgamma DNA binding, dose response, counter-screen for Rev-erb alpha modulator project, biochemical, fluorescence polarization, FITC-DNA; shares compounds with Rev-erbA mod; purified RORgamma protein-FITC-DNA binding; IC50, µM; hit rate 8% among 910; AID 1259320, 2017;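 active means Compounds whose fitted half-maximal concentration for disrupting protein-DNA binding is below 10 micromolar; the record names Rev-erb in its text, so the target is in doubt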
Numbers stand for hits; – = inactive; · = no result given; ! = repeats disagree. Only some compounds are listed: those with a hit (about 2.8% of all), similar ones and a draw of the others.

SMILES	GASC-1 inh	Rev-erbA mod	proKLK7 act	PP5 primary	PP1 inh	PG9 binder	NR1D1 mod conf	others
COC(=O)c1cc2cc(Cl)ccc2nc1SC	–	97.8	–	–	–	–	53.0	RORg DNA counter=–
Cn1ccnc1C(=O)c1cc(SCC(=O)NC2CC2)nc2ccccc12	–	–	–	–	–	–	·
COc1ccc(C)cc1S(=O)(=O)Nc1cccc(C)c1	–	–	–	–	–	–	·
O=C(OCc1cc2ccccc2[nH]c1=O)c1cccs1	–	27.1	–	–	–	–	24.0
COc1cccc(CN(C)[C@H]2C[C@H]3c4[nH]c5ccccc5c4CCN3C[C@H]2[C@H](C)O)c1OC	·	–	–	·	·	–	·
S=C1NC(c2ccccc2)=CC(c2ccccc2)N1 (centres undefined)	–	–	–	–	–	–	·
CC1(C)Cc2c(sc3c2c(N)nc(=S)n3Cc2ccccc2)CO1	–	110.5	–	–	–	–	35.8	RORg DNA counter=–
COc1ccc(C(C)=O)cc1CSc1nc2ccccc2c(=O)n1-c1cccc(C)c1	–	39	–	–	–	–	36	RORg DNA counter=9.4
Clc1ccc(-c2nnc3n2N=C(c2ccc(-c4ccccc4)cc2)CS3)c(Cl)c1	·	–	–	·	·	·	·
Nc1ccc2ccc(O)cc2c1	·	–	–	·	·	–	·
CCOC(=O)c1nn(-c2ccc(Cl)cc2)c2nc(-c3ccc(C)cc3)c(C#N)c(=O)n12	–	36.3	–	–	–	–	37.1	RORg DNA counter=–
O=C(/C=C/c1cccc2ccccc12)NCCC1=CCCCC1	–	29.0	–	–	–	–	38.2	RORg DNA counter=–
O=C(CSC(=S)N1CCCCC1)Nc1nc(-c2ccccc2)c(-c2ccccc2)o1	–	–	–	–	–	–	·
CC(=O)N1CCCN(S(=O)(=O)c2ccc3c(c2)c(=O)n(C)c(=O)n3C)CC1	·	–	–	·	·	·	·
COC(=O)c1c(-c2ccc(OC)cc2)c2c(c3c4cc(OC)ccc4n(S(=O)(=O)c4ccc(C)cc4)c13)C(=O)N(C)C2	·	–	–	·	·	–	·
CCOC(=O)c1ccc(-c2ccc3oc(-c4ccsc4)cc(=O)c3c2)cc1F	–	57.7	–	·	·	–	–
CCN(c1cccc(C)c1)S(=O)(=O)c1cc2c3c(c1)CCC(=O)N3CCC2	–	53.1	–	–	–	–	62.4	RORg DNA counter=–
CCOC(=O)c1sc(NC(=S)NC(=O)C2CCCC2)cc1C	–	69.7	–	–	–	–	40.3	RORg DNA counter=–
O=S1(=O)CCSC[C@@H](CN2CCN(c3ccccc3)CC2)N1	·	–	–	·	·	–	·
COc1ccc(N=Cc2c(O)n(-c3cccc(C)n3)c(=O)c3ccccc23)c(OC)c1	–	52.7	–	–	–	–	–
NC(=O)c1cc2cc(Cc3ccccc3Cl)ccc2oc1=O	–	19.8	–	–	–	–	–
Cc1ccc2c(c1C)NC(=O)CC(c1ccccc1O)=N2	–	204.2	–	–	–	–	140.2	RORg DNA counter=–
Cc1cc(=O)oc2c(C)cc(C(C)(C)C)cc12	·	27	–	·	·	–	26
Cc1cc(C)c(C)c(S(=O)(=O)N2CCSCC2)c1C	–	18.6	–	–	–	–	–
CCOc1ccc(/C(CC)=N/NC(=O)C2(C)CC2(Br)Br)cc1 (centres undefined)	–	31	–	–	–	–	46	RORg DNA counter=–
SMILES	GASC-1 inh	Rev-erbA mod	proKLK7 act	PP5 primary	PP1 inh	PG9 binder	NR1D1 mod conf	others
O=C(CSc1nc2c(c(C(F)(F)F)n1)CCc1ccccc1-2)NCc1ccccc1	–	97.5	–	–	–	–	40.3	RORg DNA counter=–
CCCN1C(=O)/C(=C/C=C2\N(CC)c3ccccc3C2(C)C)SC1=S	–	47	–	–	–	–	43
Cc1cccc(NC(=O)CN(C)C(=O)c2ccc(N3CCCCCC3)c([N+](=O)[O-])c2)c1C	–	17	–	·	·	–	–
CCOC(=O)CC[C@H](NC(=O)[C@@H]1CC=C[C@@H]2CCN(Cc3ccc(Cl)cc3)C(=O)[C@@H]21)C(=O)OCC	·	–	·	·	·	·	·
COc1ccc(C(=O)COC(=O)c2cc(S(=O)(=O)N3CCCCC3)ccc2N2CCOCC2)c(OC)c1	–	18	–	–	–	–	–
CN(Cc1ccccc1)S(=O)(=O)c1cccc(C(=O)OCC2CCCCC2)c1	·	–	–	·	·	·	·
CC(=O)Nc1cc2nc3ccccc3oc-2cc1=O	·	–	–	·	·	–	·
CC(OC(=O)c1ccc(Cl)cc1)C(=O)NCc1ccc2c(c1)OCO2 (centres undefined)	·	–	–	–	–	–	·
Brc1ccccc1C1Cc2nnccc2CN1 (centres undefined)	·	–	–	·	·	–	·
Nn1c(SCC(=O)N2CCOCC2)nnc1-c1cc(-c2ccc(Cl)cc2)n[nH]1	·	–	–	·	·	·	·
CNC(=O)c1cc2cc(Cc3ccccc3Cl)ccc2oc1=O	–	–	–	–	–	–	·
COc1ccccc1NC(=O)O[C@@H]1CC[C@@]23CCCN2C(=O)CCC[C@H]3C1	·	–	·	·	·	·	·
O=C(O)c1ccccc1C1Nc2ccccc2C(=O)N1CCCN1CCOCC1 (centres undefined)	–	–	–	–	–	–	·
COc1cc(/C=C(\C#N)c2nc3ccccc3o2)ccc1O	–	42.7	–	–	–	–	59.7	RORg DNA counter=–
O=C(Nc1ccc(Cl)c(Cl)c1)c1ccc(Cl)c(Cl)c1	–	–	–	–	–	–	·
CN(C)C=Nc1nc2c(Br)ccc(Br)c2cc1C(=O)NCC(C)(C)C	·	23.2	–	·	·	·	40.0	RORg DNA counter=–
CCCCCCC(=O)n1ccc2ccc(-c3ccc4ccn(Cc5ccc(OC)cc5)c4c3)cc21	·	–	–	·	·	·	·
COc1cc2oc(=O)cc(-c3ccc(-c4ccc(CO)cc4)cc3)c2c(OC)c1OC	·	30.4	–	·	·	–	28.3	RORg DNA counter=–
COC(=O)CN1CCN(C(=O)c2csc3ccccc23)CC1	·	–	–	·	·	·	·
O=C(CSc1ccc2ccccc2n1)NC1CC1	–	–	–	–	–	–	·
COC(=O)c1ccccc1NS(=O)(=O)c1ccc2c3c(cccc13)C(=O)N2	–	–	–	–	–	–	·
Cc1ccc2nc(-c3ccc(F)cc3)c(Cc3ccccc3C(F)(F)F)n2c1	·	16.9	–	·	·	–	–

High-throughput results deposited in PubChem by several laboratories.
